Results filed as inconclusive are left out. Where a call stands in place of a potency, no number is given. Values without a mark were called inactive. Active and inactive are the calls of the source. Unless noted, calls follow the shape of the dose curve; as a rule, active = well fitted cell-killing curve with a large enough effect in the repeat runs; inconclusive = weak or mixed curves, or effect the other way; inactive = no such curve, though single readings can be large or run the other way.
System: not listed separately
Test: qHTS assay to identify small molecule agonists of the estrogen receptor alpha (ER-alpha) signaling pathway in the presence of an antagonist - cell viability counter screen (AID 1259386);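 also: cells exposed to compounds for 22 h at 37 °C before the viability read; nearly all actives have a fitted effect of over 30% in size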; also: potency is read from the fitted curve at half-maximal effect
Details: VM7Luc4E2 viability, CellTiter-Fluor fluorescence, 22 h; series mostly up to 92.4 µM
In short: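 Fluorescent CellTiter-Fluor viability signal from VM7Luc4E2 cells, with the reagent added during the final hour of a 22hr compound exposure at 37C in the presence of 10.0nM ICI-182,780.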

| SMILES | Potency | activity change, negative = cytotoxicity |
| --- | --- | --- |
| CC/C=C(\C)C=O | inactive |  |
| O=C(O)CN(CCCN(CC(=O)O)CC(=O)O)CC(=O)O |  | -13.1% [at 19 µM] |
| CSc1ccc(O)cc1C | inactive |  |
| O=C(NCc1ncc(C(F)(F)F)cc1Cl)c1c(Cl)cccc1Cl | inactive |  |
| O=c1cc[nH]cc1 | inactive |  |
| CN1CCN(CCCN2c3ccccc3Sc3ccc(Cl)cc32)CC1 | inactive |  |
| CCOc1nc(F)cc2nc(S(=O)(=O)Nc3c(Cl)cccc3C(=O)OC)nn12 | inactive |  |
| Cn1ccnc1 | inactive |  |
| CCCCCCCCCCCCS(=O)(=O)Cl |  | -0.178% [at 19 µM] |
| CCN(CCC#N)c1ccc(N=Nc2ccc([N+](=O)[O-])cc2)cc1 | inactive |  |
| CC(C)C(=O)C(C)C | inactive |  |
| CCN(CC)c1ccc2c(c1)Oc1cc(N(CC)CC)ccc1C21OC(=O)c2ccccc21 | 5.31 µM (active) |  |
| [Cl][Eu]([Cl])[Cl] | inactive |  |
| COc1cc(/C=C/C(=O)CC(=O)/C=C/c2ccc(O)c(OC)c2)ccc1O | 61.5 µM (active) |  |
| N#CCCOCCC#N | inactive |  |
| Oc1cccc2c(O)cccc12 | inactive |  |
| Nc1ccc(F)c([N+](=O)[O-])c1 | inactive |  |
| CC(=O)CC(N)=O | inactive |  |

| SMILES | Potency | activity change, negative = cytotoxicity |
| --- | --- | --- |
| CCSCC | inactive |  |
| C=CC(=O)OCCOC1C2CCC1C1CC=CC12 (stereo not drawn) |  | 0.411% [at 19 µM] |
| CC(C=O)c1ccccc1 (stereo not drawn) | inactive |  |
| CCCC(C)C=O (stereo not drawn) | inactive |  |
| C=CC(=O)O[C@H]1C[C@@H]2CC[C@@]1(C)C2(C)C | inactive |  |
| O=C1OC(=O)c2cc(-c3ccc4c(c3)C(=O)OC4=O)ccc21 | inactive |  |
| CCCCCCCCCCCCCCCCCCNC(=O)OC1CCN(C(=O)OC[C@H](COC(=O)N(Cc2cccc[n+]2CC)C(=O)c2ccccc2OC)OC)CC1 | 26.6 µM (active) |  |
| C=C[Si](C)(C)Cl |  | 0.757% [at 8.39 µM] |
| CCC(C)(C)c1ccc(CC(C)CN2C[C@@H](C)O[C@@H](C)C2)cc1 (stereo partly drawn) | inactive |  |
| CN1CCN(c2ccccc2/C=C2\SCCN(c3ccc(Cl)c(Cl)c3)C2=O)CC1 | 68.6 µM (active) |  |
| Cc1ccc2nc(-c3ccc(N)cc3)sc2c1S(=O)(=O)O | inactive |  |
| O=[N+]([O-])c1ccc(CO)cc1 | inactive |  |
| NC(=O)c1ccccc1Cl | inactive |  |
| CC(CC(C)(C)C)CC(C)(C)CC(C)(C)C (stereo not drawn) | inactive |  |
| O=C(O)C[C@H](O)C[C@H](O)/C=C/c1c(C2CC2)nc2ccccc2c1-c1ccc(F)cc1 |  | 8.43% [at 19 µM] |
| C=Cc1ccncc1 | inactive |  |
| CCN(CC)c1ccc(N=Nc2ccccc2)cc1 | 30.6 µM (active) |  |

Biological target: Progesterone receptor (Homo sapiens) (UniProt P06401)
Test: qHTS assay to identify small molecule agonists of the progesterone receptor (PR) signaling pathway (AID 1346784; calls by dose curve; also: nearly all actives have a fitted effect of over 30% in size)
Details: PR-UAS-bla HEK293T, beta-lactamase FRET ratio, 16 h; series mostly up to 92.4 µM
In short: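 Beta-lactamase reporter read-out: after 16 hr compound treatment at 37C and a further 2 hr at room temperature with LiveBLAzer B/G FRET substrate, fluorescence was measured in PR-UAS-bla HEK 293T cells grown in 2% charcoal-stripped serum.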

Chain of Progesterone receptor (Homo sapiens) (P06401 whole entry, looked up): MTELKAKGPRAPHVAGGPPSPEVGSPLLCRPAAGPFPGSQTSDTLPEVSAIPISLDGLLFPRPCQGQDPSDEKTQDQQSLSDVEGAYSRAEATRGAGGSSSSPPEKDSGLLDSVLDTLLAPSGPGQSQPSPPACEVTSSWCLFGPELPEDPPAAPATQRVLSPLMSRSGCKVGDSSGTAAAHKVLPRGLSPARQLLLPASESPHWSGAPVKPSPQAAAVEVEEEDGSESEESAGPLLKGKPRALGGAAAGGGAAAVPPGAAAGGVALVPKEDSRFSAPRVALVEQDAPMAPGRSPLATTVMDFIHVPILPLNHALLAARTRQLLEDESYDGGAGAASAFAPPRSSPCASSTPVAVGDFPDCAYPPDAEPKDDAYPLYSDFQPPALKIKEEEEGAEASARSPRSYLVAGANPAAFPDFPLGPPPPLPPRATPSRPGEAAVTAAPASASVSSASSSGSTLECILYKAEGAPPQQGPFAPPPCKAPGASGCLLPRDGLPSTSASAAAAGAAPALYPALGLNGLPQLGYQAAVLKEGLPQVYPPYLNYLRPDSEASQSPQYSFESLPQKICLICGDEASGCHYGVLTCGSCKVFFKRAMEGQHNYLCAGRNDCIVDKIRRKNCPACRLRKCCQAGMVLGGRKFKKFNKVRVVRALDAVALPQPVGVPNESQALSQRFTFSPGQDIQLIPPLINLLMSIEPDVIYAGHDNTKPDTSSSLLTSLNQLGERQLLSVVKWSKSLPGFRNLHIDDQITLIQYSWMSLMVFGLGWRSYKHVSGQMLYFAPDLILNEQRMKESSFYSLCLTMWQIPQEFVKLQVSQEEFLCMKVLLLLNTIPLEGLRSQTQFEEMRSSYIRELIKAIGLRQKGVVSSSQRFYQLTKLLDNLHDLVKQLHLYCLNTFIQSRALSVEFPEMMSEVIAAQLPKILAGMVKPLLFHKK

| SMILES | outcome | activation |
| --- | --- | --- |
| CC/C=C(\C)C=O | inactive |  |
| O=C(O)CN(CCCN(CC(=O)O)CC(=O)O)CC(=O)O |  | 8.3% [at 19 µM] |
| CSc1ccc(O)cc1C | inactive |  |
| O=C(NCc1ncc(C(F)(F)F)cc1Cl)c1c(Cl)cccc1Cl | inactive |  |
| O=c1cc[nH]cc1 | inactive |  |
| CN1CCN(CCCN2c3ccccc3Sc3ccc(Cl)cc32)CC1 | inactive |  |
| CCOc1nc(F)cc2nc(S(=O)(=O)Nc3c(Cl)cccc3C(=O)OC)nn12 | inactive |  |
| Cn1ccnc1 | inactive |  |
| CCCCCCCCCCCCS(=O)(=O)Cl |  | -0.481% [at 19 µM] |
| CCN(CCC#N)c1ccc(N=Nc2ccc([N+](=O)[O-])cc2)cc1 | inactive |  |
| CC(C)C(=O)C(C)C | inactive |  |
| CCN(CC)c1ccc2c(c1)Oc1cc(N(CC)CC)ccc1C21OC(=O)c2ccccc21 | inactive |  |
| Cc1cc(Br)ccc1NC(=O)CCl | inactive |  |
| [Cl][Eu]([Cl])[Cl] | inactive |  |
| N#CCCOCCC#N | inactive |  |
| Oc1cccc2c(O)cccc12 | inactive |  |
| Nc1ccc(F)c([N+](=O)[O-])c1 | inactive |  |
| CC(=O)CC(N)=O | inactive |  |
| CC(C=O)c1ccccc1 (stereo not drawn) | inactive |  |
| CCCC(C)C=O (stereo not drawn) | inactive |  |
| C=CC(=O)O[C@H]1C[C@@H]2CC[C@@]1(C)C2(C)C | inactive |  |
| O=C1OC(=O)c2cc(-c3ccc4c(c3)C(=O)OC4=O)ccc21 | inactive |  |
| C=C[Si](C)(C)Cl |  | 0.63% [at 8.39 µM] |
| CCC(C)(C)c1ccc(CC(C)CN2C[C@@H](C)O[C@@H](C)C2)cc1 (stereo partly drawn) | inactive |  |
| O=[N+]([O-])c1ccc(CO)cc1 | inactive |  |
| NC(=O)c1ccccc1Cl | inactive |  |
| O=C(O)C[C@H](O)C[C@H](O)/C=C/c1c(C2CC2)nc2ccccc2c1-c1ccc(F)cc1 |  | -0.575% [at 19 µM] |
| C=Cc1ccncc1 | inactive |  |

Biological target: Progesterone receptor (Homo sapiens) (UniProt P06401)
Test: qHTS assay to identify small molecule antagonists of the progesterone receptor (PR) signaling pathway (AID 1346795; active = well fitted inhibition curve with a large enough effect in the signal ratio in the repeat runs, not every such curve was filed as active; the % refers to the signal ratio; also: potency is read from the fitted curve at half-maximal effect)
Details: PR-UAS-bla HEK293T, beta-lactamase FRET ratio, 16 h; series mostly up to 92.4 µM
In short: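 Read-out is fluorescence from the LiveBLAzer B/G FRET substrate, cleaved by a UAS-controlled beta-lactamase in PR-UAS-bla HEK293T cells after 16 hr exposure to compound plus 1 nM promegestone (final), followed by 2 hr at room temperature.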

| SMILES | Potency | activity change, negative = inhibition |
| --- | --- | --- |
| CC/C=C(\C)C=O | inactive |  |
| O=C(O)CN(CCCN(CC(=O)O)CC(=O)O)CC(=O)O |  | -17.6% [at 18.9 µM] |
| O=C(NCc1ncc(C(F)(F)F)cc1Cl)c1c(Cl)cccc1Cl | 24.3 µM (active) |  |
| O=c1cc[nH]cc1 | inactive |  |
| CCOc1nc(F)cc2nc(S(=O)(=O)Nc3c(Cl)cccc3C(=O)OC)nn12 | inactive |  |
| CCN(CCC#N)c1ccc(N=Nc2ccc([N+](=O)[O-])cc2)cc1 | inactive |  |
| CCN(CC)c1ccc2c(c1)Oc1cc(N(CC)CC)ccc1C21OC(=O)c2ccccc21 | inactive |  |
| Nc1ccc(F)c([N+](=O)[O-])c1 | inactive |  |
| CCCC(C)C=O (stereo not drawn) | inactive |  |
| O=C1OC(=O)c2cc(-c3ccc4c(c3)C(=O)OC4=O)ccc21 | inactive |  |
| C=C[Si](C)(C)Cl |  | 4.87% [at 8.39 µM] |
| CCC(C)(C)c1ccc(CC(C)CN2C[C@@H](C)O[C@@H](C)C2)cc1 (stereo partly drawn) | inactive |  |
| O=[N+]([O-])c1ccc(CO)cc1 | inactive |  |
| NC(=O)c1ccccc1Cl | inactive |  |
| C=Cc1ccncc1 | inactive |  |

Reference: PubChem BioAssay (Tox21)
